These results are taken from PubChem BioAssay (NCI).

Each structure is given as a SMILES string. This is part of a sample that, as a whole, favours compounds with a hit. Of some 83,000 tested, about 20% had one in any assay.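 The test compound was applied at a single concentration to cells in 96-well plates for 48 hours, and percent growth was recorded.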 Values without a mark were called inactive. Calls of active or inactive are those of the source. Rule for the calls: active = growth percent below 10; inactive = the rest.

Experiment in all cases: NCI-60 one-dose screen, 48 h (100 = growth as untreated, 0 = no growth, -100 = all killed)
Holding throughout (settings): 10 µM unless noted

The test system of test [1] is HCT-15 colon.
The subject of test [2] is HT29 colon.
The subject of test [3] is SNB-75 CNS.
The subject of test [4] is SNB-19 CNS.
Test [5] concerns U251 CNS.
Test [6] relates to PC-3 prostate.
Test [7] relates to SK-MEL-5 melanoma.
Test [8] relates to UACC-62 melanoma.
Test [9] has as its system LOX IMVI melanoma.
The test system of test [10] is SK-MEL-28 melanoma.
Test [11] has as its system SK-MEL-2 melanoma.
Test [12] concerns EKVX NSCLC.
The subject of test [13] is SN12C renal.
Test [14] concerns UO-31 renal.
The test system of test [15] is TK-10 renal.
In test [16] the test system is ACHN renal.
For test [17], the system named is CAKI-1 renal.
Test [18] has as its system A498 renal.
Test [19] deals with CCRF-CEM leukemia.
Test [20] relates to MOLT-4 leukemia.

Take `COc1nc2ccccc2cc1/C=C1/C=C(c2ccccc2)NC1=O`: the growth in [1] is 30.3%; in test [2], 10%; in test [3], 28.8%; in test [4] it was 43.4%; in test [5], 31%; in [6] it was 55.1%. In addition, the growth was 39.4% in test [7]; 32.1% in test [8]; 38.8% in test [9]; 58.9% in test [10]; 19% in [11]; 52.5% in test [12]. In addition, the growth is 40.6% in test [13]; 41.2% in test [14]; 87.5% in test [15]; 40.9% in [16]; 31.9% in [17]; 35.9% in test [18]. The growth was 41.1% in test [19] and 21.5% in [20].

For the compound `Cc1[nH]c(C(=O)Nc2ccccc2OC2CCNC2)c(Cl)c1Cl` (configuration not stated), the growth in test [1] was 77.7%; in test [2], 77.8%; in test [3] it was 65.2%; in test [4], 85.3%; in [5], 64.4%; in test [6], 80.2%. The growth in test [7] is 85.8%; in [8] it was 68.1%; in test [9], 30.7%; in test [10] it was 106%; in [11], 96.5%; in test [12], 70.3%. Moreover, the growth in test [13] is 78.2%; in test [14] it was 45.5%; in test [15], 122%; in test [16], 42.8%; in test [17], 76%; in [18], 70.7%. Moreover, the results for the growth in test [19] and in test [20] were 59.3% and 87.8%, respectively.

Regarding `COc1cccc(/C=C2\CCc3ccccc3C2=O)c1`, the growth is 87.2% in test [1]; 77.1% in test [2]; 97.4% in [3]; 75.7% in test [4]; 83.2% in test [5]; 83.4% in [6]. Besides, the growth in [7] was 76.8%; in test [8], 80.1%; in [10], 118%; in test [11], 82.9%; in [12] it was 87.9%; in test [13], 84.6%. Further, the growth was 72.5% in test [14]; 94.4% in test [15]; 95.7% in [16]; 77.3% in test [17]; 95.2% in [18]; 37.7% in test [19]. In test [20], the growth was 71.6%.

For the compound `COc1cccc2cc(N(C)c3ncnc4ccccc34)ccc12`, the growth is 11.1% in test [1]; 2.77% (active) in test [2]; 34.8% in test [3]; 31.8% in test [4]; 11% in [5]; 5.88% (active) in test [6]. For the same compound, the growth in [7] is -32.4% (active); in test [8] it was 23.4%; in test [9], 15.5%; in [10], 33.3%; in [11] it was 30.1%; in test [12], 43.8%. Further, the growth is 20.9% in test [13]; 25.4% in test [14]; 51% in test [15]; 6.07% (active) in test [16]; 10.8% in test [17]; -7.44% (active) in test [18]. The growth was 22% in test [19] and 16.8% in [20].

Regarding `COc1ccc(NC(=O)c2sc3nc(C)c(C(=O)c4ccccc4)cc3c2N)cc1`, the growth in test [1] was 95.2%; in test [2] it was 89.8%; in [3], 107%; in test [4], 90.8%; in test [5], 100%; in test [6], 97%. Further, the growth in test [7] was 103%; in [8], 79.9%; in test [9] it was 108%; in [10], 89.9%; in [11], 88.8%; in [12], 94.7%. For the same compound, the growth in [13] was 99.5%; in test [14], 90%; in test [15], 86.6%; in [16], 95.1%; in test [17] it was 92.9%; in test [18] it was -9.31% (active). Further, the growth is 95% in test [19] and 88.5% in [20].

Regarding `CC(C)=CC(=O)C1C(=O)c2ccccc2C1=O`, the growth in test [1] is 95%; in test [2], 111%; in test [3] it was 90%; in test [4] it was 94.7%; in test [5] it was 95.1%; in [6], 100%. Further, the growth is 99.2% in test [7]; 94.3% in [8]; 108% in [10]; 102% in test [11]; 99.4% in test [12]; 95.1% in test [13]. For the same compound, the growth was 92.3% in test [14]; 108% in test [15]; 97.1% in [16]; 81% in test [17]; 87.6% in test [18]; 98.1% in test [19]. Further, the growth in test [20] was 103%.

Take `CCOC(=O)c1c(C)nc2c(c1N)C(=O)C(=O)N2CCc1ccc(OC)c(OC)c1`: the growth in [1] was 33.3%; in test [2] it was 39.6%; in [3] it was 67%; in test [4] it was 84.8%; in test [5] it was 57.7%; in test [6], 58.9%. The growth in [7] is 44.9%; in test [8], 64.8%; in test [9] it was 76.9%; in [10] it was 80.9%; in [11], 75.5%; in test [12] it was 57.6%. For the same compound, the growth in [13] was 89.1%; in test [14], 57.5%; in [15] it was 70.8%; in test [16], 74%; in test [17], 60.2%; in test [18], 55.5%. In addition, the values for the growth in test [19] and in test [20] were 75.1% and 57.3%, respectively.

As for `COc1cccc(NC(=O)c2sc3nc(C)c(C(=O)c4ccccc4)cc3c2N)c1`, the growth in test [1] was 87%; in [2] it was 102%; in [3] it was 60.8%; in test [4], 78%; in [5], 82.8%; in [6], 89.9%. Besides, the growth in test [7] is 93.8%; in [8], 73.1%; in test [10], 82.2%; in test [11], 93.7%; in [12], 69.1%; in [13], 94.4%. Moreover, the growth in [14] was 93%; in test [15], 102%; in test [16], 96.6%; in test [17], 63.2%; in [18], -2.09% (active); in [19], 99%. For the same compound, in test [20], the growth was 115%.
